Screening data from PubChem BioAssay.
esBAF inh: inhibitors of esBAF chromatin remodeling in mouse ES cells; Bmi1-luciferase knock-in reporter, 24 h; 100% = twice the neutral-well signal; reporter increase, % at 12.5 µM; actives 2% (n = 350,000); AID 602393; in the data active means activation above about 40%; inconclusive means no clear call, values can overlap the other calls;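 further: 0% = median of the plate's neutral control wells and 100% = double that signal; a rise in the Bmi1 reporter signal indicates esBAF inhibition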
FXN GAA850 act: activators of GAA850 frataxin (FXN) promoter; AID 540364; actives 0.56% (n = 360,000); HEK293 lucGAA850 FXN promoter luciferase reporter, 24 h; percent of 10 µM SAHA response; activation, % at 6 µM;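 active means activation above the average of all compounds screened plus 3 SD, cutoff fixed separately per campaign, cut at about 7.5% in these data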;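 further: 0% = DMSO wells and 100% = 10 µM SAHA wells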
MITF act: increases MITF-driven TRPM1 promoter luciferase signal; AID 588334; actives 0.75% (n = 300,000); activation, % at 12.5 µM; SK-MEL-5 TRPM1-promoter luciferase, 24 h; % of positive control, neutral wells = 0;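 active means mean activation of at least 80% with every replicate also reaching 80%; inconclusive means mean reaches 80% but some replicate falls short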;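 further: 0% = neutral control wells and 100% = parthenolide positive control wells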
Wnt bcat act: activates Wnt/beta-catenin signaling in a reporter cell assay; actives 1.2% (n = 300,000); activator, plate reader; AID 743398; activation, % at 9.35 µM; in the data active means activation above about 30%, passing the limit was not always enough; inconclusive means no clear call, values can overlap the other calls;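 further: 0% = neutral control wells and 100% = positive control wells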
* = called active by the depositor; ? = inconclusive; . = no result shown; ! = not active in a repeat. Most compounds without a hit are left out; they make up all but 2.8% or so of the library.

SMILES	esBAF inh	FXN GAA850 act	MITF act	Wnt bcat act
CCN(CC)c1ccc(CNc2ccc3c(c2)ncn3CC)cc1	.	.	.	0
Cc1ccc(Oc2cc(-n3nc(C)cc3C)ncn2)cc1	48*	2	62	.
CO[C@H]1CN(C)C(=O)c2cc(NC(=O)Nc3ccc(F)cc3)ccc2OC[C@@H](C)NC[C@@H]1C	-2	.	.	.
O=C(Nc1ccc2c(c1)OCO2)N[C@@H]1CC[C@H](CCNC(=O)C2CCCCC2)O[C@@H]1CO	-1	.	.	.
CCOC(=O)c1c(C)[nH]c(/C(C)=N/NC(=O)c2cccnc2)c1C	16	0	.	-5
O=C(c1ccc(-c2ccccc2)cc1)N1CCN(c2ccccc2)CC1	51*	3	73	12
Oc1cccc(-c2nc3ccc4ccccc4c3c3c2CCC3)c1	.	5	93*	.
C[C@@H]1CN([C@@H](C)CO)C(=O)Cc2cc(NC(=O)c3ccncc3)ccc2O[C@H]1CN(C)Cc1ccc(C(F)(F)F)cc1	-9	.	.	.
COCC1CCN(C(=O)c2cc(COc3ccc4c(c3)CCCC4)on2)C1 (centres undefined)	.	2	1	-1
COc1ccccc1OCC(=O)Nc1ncc(C)s1	9	4	80	36*
COc1cc(CNc2ccc(N3CCOCC3)cc2)ccc1OCC(=O)NC(C)(C)C	5	-1	-5	0
O=C(N/N=C/c1ccc(OC(=O)c2cccs2)cc1)c1ccccn1	.	4	99*	28
CO[C@H]1CN(C)C(=O)c2cc(NC(C)=O)ccc2OC[C@H](C)N(CC2CC2)C[C@H]1C	7	.	.	.
O=C(NN=C1CCCC1)c1ccccc1O	75*	3	.	-1
Cn1cc(CCNC(=O)c2ccc3nc(Cc4ccccc4F)oc3c2)cn1	75*	5	125*	33*
O=C(C[C@@H]1CC[C@@H]2[C@H](COC[C@H](O)CN2S(=O)(=O)c2ccc(F)cc2)O1)N1CCc2ccccc2C1	5	.	.	.
O=Cc1ccc(N2CCCC2)c([N+](=O)[O-])c1	-1	0	-3	-1
CO[C@H]1CN(C)C(=O)c2cc(NC(C)=O)ccc2OC[C@@H](C)N(C(=O)C2CCCCC2)C[C@H]1C	-1	.	.	.
CC(=O)N1CCc2c(sc(NC(=O)C3CC3)c2-c2nc3ccccc3s2)C1	6	2	0	-3
Cc1cc(O)c(N=Nc2ccc(C(=O)O)cc2)cc1C	67*	5	17	17
Cc1nnc(SCc2c(Cl)cccc2Cl)s1	55*	2	48	0
CCCCC[C@@H](O)c1cc2ccccc2c(=O)o1	43*	6	-4	11
COc1ccc(C(CC(=O)Nc2nccs2)n2cccc2)cc1 (centres undefined)	61*	4	55	.
COc1ccc(S(=O)(=O)Nc2cccc3c2O[C@@H](CN(C)CC2CC2)[C@H](C)CN([C@H](C)CO)C3=O)cc1	-3	.	.	.
O=C(Nc1cccc(-c2ccc(N3CCOCC3)nn2)c1)c1ccc(Cl)cc1	35	2	84*	-2
SMILES	esBAF inh	FXN GAA850 act	MITF act	Wnt bcat act
Cc1ccc(-c2cnn(-c3ccccc3)c2N)cc1	0	4	36	43*
Cc1ccc(CSc2nnc(-c3cccs3)n2C)cc1	25	2	41	.
O=C(c1ccc2c(c1)OCO2)N1CCc2ccccc2C1	45*	5	49	23
CCC(=O)N(C)C[C@@H]1Oc2cc(C#CC3CCCC3)ccc2S(=O)(=O)N([C@H](C)CO)C[C@H]1C	1	.	.	.
O=C(COc1ccccc1F)Nc1ccc2c(c1)OCCO2	-20	-9	76	19
Cc1cc(C)c2nc(NC(=O)c3ccco3)sc2c1	-33	1	22	24
O=c1[nH]c(-c2ccco2)nc2sc3c(c12)CCCC3	.	4	64	39*
COc1ccc(N2C(=O)c3ccccc3NC2(C)C)cc1	5	5	47	-1
O=C(/C=C/c1ccco1)Oc1ccc(C(=S)N2CCOCC2)cc1	.	7	1	84*
C[C@@H]1CN([C@@H](C)CO)C(=O)c2c(c3ccccc3n2C)-c2ccccc2CO[C@H]1CN(C)C(=O)Nc1ccc2c(c1)OCO2	86*	.	.	.
CCCn1c(C)cc(C(=O)CN2C(=O)NC3(CCCCCC3)C2=O)c1C	54*	2	.	29
CCN(CC)c1ncnc2c1cnn2Cc1ccc(C)cc1	8	4	-4	0
O=c1[nH]c2ccccc2nc1Cc1ccc(Cl)cc1	0	0	3	-7
O=C(N/N=C/c1ccc(-c2cccc([N+](=O)[O-])c2)o1)c1cccs1	.	5	-10	14
Cc1cc(C)cc(C(=O)Nc2ccc(N3CCCC3)cc2)c1	.	4	18	9
c1ccc2nc(-c3nccs3)ccc2c1	.	4	91*	8
CC(Sc1ccccc1)C(=O)NCCc1ccccc1 (centres undefined)	63*	3	.	5
Cn1ccsc1=NC(=O)c1cccc(OC(F)F)c1	53*	2	69	22
Cc1ccc(C(=O)/C=C/c2ccc3c(c2)OCCO3)c(O)c1	.	6	4	-1
CCC(=O)Nc1ccc(-c2cc3ccccc3oc2=O)cc1	.	-1	43	.
COc1ccc(NC(=O)CSc2nnc(C3CCCCC3)o2)c(OC)c1	-3	-1	0	0
COc1ccc(/C=N/Nc2ccccc2C(=O)O)cc1Cn1cc([N+](=O)[O-])cn1	48*	0	13	18
Cc1ccc(NC(=O)c2cnc3ccccc3n2)cc1C	32	3	.	42*
COc1ccccc1OCc1nc2ccccc2[nH]1	12	4	?	64*
CCOc1ccc(/C=N/Nc2ccccn2)cc1OC	.	6	58	14
SMILES	esBAF inh	FXN GAA850 act	MITF act	Wnt bcat act
Cc1ccc(SCCSc2nc(C)cc(=O)[nH]2)cc1	34	3	53	34*
Clc1ccccc1OCc1nnc(-c2ccccc2)o1	.	3	88*	?
CC1CCCCN1S(=O)(=O)c1ccc(C(=O)Nc2sccc2C(N)=O)cc1 (centres undefined)	83*	6	58	13
O=C(NCc1ccco1)C1OCCc2ccccc21 (centres undefined)	-3	1	.	0
N#Cc1cccc(NC(=O)c2cc(C3CCCCN3S(=O)(=O)c3cccc4cccnc34)on2)c1 (centres undefined)	52*	0	.	-3
Cc1cc(C(=O)COC(=O)c2ccc(N)c([N+](=O)[O-])c2)c(C)n1Cc1ccc2c(c1)OCO2	89*	3	77	37*
CCOc1ccc2c(c1)C(=NNC(=O)c1ccncc1)c1cc(OCC)ccc1-2	54*	4	3	49*
